From the antibiotic and cytotoxicity screens of Wong et al. (2023) come the findings set out here.

Screen size: about 39,000 compounds; about 3,300 (8.5%) were called active. The sample holds actives, similar compounds and a random draw of the others, so the mix is not that of the screen.

The assay deals with HepG2. Kind of assay: cytotoxicity call (relative viability < 0.9). The settings on record: 10 µM.
Regarding `O=C(/C=C/c1ccc(O)c(O)c1)O[C@H]1[C@H](O)C[C@](O)(C(=O)O)C[C@H]1OC(=O)/C=C/c1ccc(O)c(O)c1`, the cytotoxicity call is “inactive”.

Turning to `O=C(C[C@H]1CC[C@H]2[C@@H](COC[C@@H](O)CN2C(=O)Nc2cccc(Cl)c2)O1)NCc1ccccc1F`, the cytotoxicity call was “inactive”. Turning to `COc1ccc(NC(=O)N(C)C[C@H]2Oc3ccc(NC(=O)Nc4ccc(C(F)(F)F)cc4)cc3CC(=O)N([C@@H](C)CO)C[C@@H]2C)cc1`, the cytotoxicity call is “inactive”. For the compound `Cc1ccc(S(=O)(=O)Nc2ccc3c(c2)C(=O)N([C@@H](C)CO)C[C@H](C)[C@H](CN(C)C(=O)C2CCCCC2)OCCCC[C@@H](C)O3)cc1`, the cytotoxicity call was “inactive”.

Consider `COc1ccc(NC(=O)N(C)C[C@@H]2Oc3c(NC(=O)c4cc(C)nn4C)cccc3C(=O)N([C@@H](C)CO)C[C@H]2C)cc1`, for which the cytotoxicity call was “inactive”. As for `CCCNC(=O)N(C)C[C@@H]1Oc2cc(C#Cc3ccccn3)ccc2S(=O)(=O)N([C@H](C)CO)C[C@H]1C`, the cytotoxicity call is “inactive”. The same measure for `Nc1ncnc2c1ncn2[C@@H]1O[C@H](COP(=O)(O)OP(=O)(O)OP(=O)(O)OP(=O)(O)OC[C@H]2O[C@@H](n3cnc4c(N)ncnc43)[C@H](O)[C@@H]2O)[C@@H](O)[C@H]1O`: “active”. For `COc1ccc(CN(C)C[C@@H]2Oc3ccc(NC(=O)Nc4ccc(C(F)(F)F)cc4)cc3CC(=O)N([C@H](C)CO)C[C@@H]2C)cc1` the value was “active”. `COCC#Cc1ccc([C@H]2[C@@H](CO)N3C(=O)CN(C(=O)c4ccncc4)C[C@@H]23)cc1`: the cytotoxicity call is “inactive”.

On to `C[C@@H]1CN([C@@H](C)CO)C(=O)CCCn2cc(nn2)CO[C@H]1CN(C)S(=O)(=O)c1cccc(C#N)c1`, for which the cytotoxicity call is “inactive”. For `CO[C@H]1CCCNC1` the value was “inactive”; for `CC(C)NC(=O)Nc1ccc2c(c1)C(=O)N([C@H](C)CO)C[C@@H](C)[C@H](CN(C)S(C)(=O)=O)OCCCC[C@H](C)O2`, “inactive”; for `CNCCC=C1c2ccccc2CCc2ccccc21.Cl`, “active”. The same measure for `O=C(O)[C@H]1C[C@H](O)CN1Cc1ccccc1`: “inactive”; for `CN1CCN(c2ccc(OC(F)(F)F)c(Nc3ncc4c(n3)-c3c(c(C(N)=O)nn3CCO)CC4)c2)CC1`: “active”; for `COc1ccc(NC(=O)Nc2cccc3c2O[C@H](CN(C)C(=O)Nc2cccc4ccccc24)[C@H](C)CN([C@H](C)CO)C3=O)cc1`: “active”. For `C[C@@H]1CCCCO[C@@H](CN(C)CC2CCCCC2)[C@H](C)CN([C@@H](C)CO)C(=O)c2cc(NC(=O)Nc3ccc(F)cc3)ccc2O1` the value was “active”; for `C[C@@H]1CN([C@H](C)CO)C(=O)Cc2cc(NC(=O)CCN3CCOCC3)ccc2O[C@@H]1CN(C)S(=O)(=O)c1ccccc1`, “inactive”.

Regarding `Cn1nc(O)c(=O)[nH]c1=S`, the cytotoxicity call is “inactive”. The same measure for `c1cnc2ccc3ncccc3c2c1`: “inactive”; for `C[C@@H]1CCCCO[C@@H](CN(C)Cc2ccc3c(c2)OCO3)[C@H](C)CN([C@H](C)CO)C(=O)c2cc(NC(=O)NC3CCCCC3)ccc2O1`: “inactive”; for `NC(=O)OCC(COC(N)=O)c1ccccc1`: “inactive”. For `C[C@@H]1CN([C@@H](C)CO)C(=O)c2cccc(NC(=O)CCCCCC(=O)Nc3ccccc3N)c2O[C@H]1CN(C)Cc1ccc(-c2ccccc2)cc1` the value was “inactive”. For `C[C@H]1CCCCO[C@@H](CN(C)C(=O)NC2CCCCC2)[C@@H](C)CN([C@@H](C)CO)C(=O)c2cc(NC(=O)Nc3ccc(F)cc3)ccc2O1`, the cytotoxicity call was “active”.

`Cc1ccc(S(=O)(=O)Nc2ccc3c(c2)C(=O)N([C@H](C)CO)C[C@H](C)[C@H](CN(C)CC2CC2)O3)cc1`: the cytotoxicity call was “inactive”. For `C[C@@H]1[C@@H]([Si](C)(C)F)[C@H](CCn2cc([C@H](O)c3ccccc3)nn2)O[C@@]12C(=O)N(c1ccccc1)c1ccccc12` the value was “active”; for `COc1ccc(NC(=O)N(C)C[C@@H]2OCCCC[C@@H](C)Oc3ccc(NS(=O)(=O)c4ccc(C)cc4)cc3C(=O)N([C@@H](C)CO)C[C@@H]2C)cc1`, “inactive”. Regarding `CC1(COc2ccc3c(c2)ncn3-c2ccc3cccc(N4CCC(N)CC4)c3n2)COC1`, the cytotoxicity call is “active”. As for `CN1C(=O)c2cc(NC(=O)c3ccc(F)c(F)c3)ccc2OC[C@H]2O[C@@H](CC(=O)N3CCOCC3)CC[C@@H]21`, the cytotoxicity call was “inactive”. The same measure for `Cc1ccc(-c2cc(C(F)(F)F)nn2-c2ccc(S(N)(=O)=O)cc2)cc1`: “active”; for `C[C@H](CO)N1C[C@H](C)[C@H](CN(C)Cc2ccc(Oc3ccccc3)cc2)OCc2ccccc2-c2ccccc2C1=O`: “inactive”.

Consider `C[C@@H]1CN([C@H](C)CO)C(=O)c2cc(NC(=O)Nc3cccc4ccccc34)ccc2O[C@H]1CN(C)C(=O)Nc1ccccc1`, for which the cytotoxicity call is “inactive”. For `C[C@H](CO)N1C[C@H](C)[C@H](CN(C)Cc2ccc(-c3ccccc3)cc2)Oc2ccc(NS(=O)(=O)c3ccc(Cl)cc3)cc2CC1=O` the value was “inactive”; for `CNC[C@@H]1Oc2ccc(NC(=O)Cn3cnnn3)cc2C(=O)N([C@H](C)CO)C[C@@H]1C`, “inactive”.

With `C[C@@H]1CN([C@H](C)CO)C(=O)c2cc(NC(=O)Cc3cn(C)c4ccccc34)ccc2O[C@H]1CN(C)Cc1ccc(C(F)(F)F)cc1`, the cytotoxicity call was “inactive”. Consider `O=C(C[C@H]1C=C[C@@H](NC(=O)c2cccnc2)[C@@H](CO)O1)NCCN1CCCCC1`, for which the cytotoxicity call was “inactive”.

On to `CC(C)(C)[S@@](=O)N1Cc2cc(C(=O)NCc3ccc4c(c3)OCO4)nc(-c3cccc(-c4ccncc4)c3)c2[C@H]1CCO`, for which the cytotoxicity call was “inactive”. The same measure for `Cc1ccc(S(=O)(=O)Nc2ccc3c(c2)C(=O)N([C@H](C)CO)C[C@H](C)[C@@H](CN(C)C(=O)c2ccccc2)OCCCC[C@H](C)O3)cc1`: “inactive”. For `C[C@@H]1CCCCO[C@H](CN(C)S(=O)(=O)c2ccccc2)[C@@H](C)CN([C@@H](C)CO)C(=O)c2cc(NC(=O)c3ccccc3)ccc2O1` the value was “inactive”; for `COc1ccc2nc(S(=O)Cc3ncc(C)c(OC)c3C)[nH]c2c1` (stereo unspecified), “inactive”; for `Cc1noc(C)c1NC(=O)N(C)C[C@@H]1Oc2ncc(C#CCN(C)C)cc2C(=O)N([C@H](C)CO)C[C@H]1C`, “inactive”.

With `C[C@@H]1CN([C@@H](C)CO)C(=O)c2c(c3ccccc3n2C)-c2ccccc2CO[C@H]1CN(C)C(=O)CCC(F)(F)F`, the cytotoxicity call was “inactive”. For `COc1ccc(S(=O)(=O)Nc2ccc3c(c2)C(=O)N([C@H](C)CO)C[C@H](C)[C@@H](CN(C)Cc2ccc(C(F)(F)F)cc2)OCCCC[C@@H](C)O3)cc1` the value was “inactive”.
